High-throughput results deposited in PubChem by National Center for Advancing Translational Sciences (NCATS).
Hits are enriched below; roughly 4.1% of the tested compounds scored in any of these assays.
AmpC inh detg – blocks E. coli AmpC beta-lactamase in detergent assay | Potency, µM (highest dose often 114 µM), usual class: inhibitors | 0.041% of 370,000 active | P00811 | AmpC hydrolysis of nitrocefin, absorbance 480 nm, 0.01% Triton | AID 485294; further: nearly all actives have a fitted effect of over 25% in size
Target sequence (P00811 whole entry, looked up): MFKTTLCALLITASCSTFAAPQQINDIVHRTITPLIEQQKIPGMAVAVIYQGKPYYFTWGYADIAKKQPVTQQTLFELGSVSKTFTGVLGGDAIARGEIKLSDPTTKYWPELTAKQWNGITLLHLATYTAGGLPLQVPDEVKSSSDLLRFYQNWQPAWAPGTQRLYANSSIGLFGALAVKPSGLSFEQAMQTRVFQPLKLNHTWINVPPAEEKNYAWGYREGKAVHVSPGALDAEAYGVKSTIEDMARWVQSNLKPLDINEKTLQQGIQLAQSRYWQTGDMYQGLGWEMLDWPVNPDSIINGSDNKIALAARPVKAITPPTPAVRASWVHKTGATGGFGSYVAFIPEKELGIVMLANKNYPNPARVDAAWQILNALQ
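20 mM phosphate pH 7.0 + 0.01% (detergent screen) or 0.0001% Triton X-100; 5.3 nM AmpC reagent; cpd preinc 15 min RT; nitrocefin (800 uM stock) to start; A480 q20 s × 4 min; Activity was normalised to no-enzyme and no-compound control wells.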
AmpC no deterg – AmpC beta-lactamase inhibition without detergent; P00811; AmpC nitrocefin hydrolysis, absorbance 480 nm, 0.0001% Triton; Potency, µM (highest dose often 57.1 µM), actives largely listed as inhibitors; 0.52% of 330,000 active; AID 485341; further: nearly all actives have a fitted effect of over 20% in size
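AmpC (5.3 nM in the dispensed reagent) in 20 mM phosphate pH 7.0 with 0.01% (detergent screen) or 0.0001% Triton X-100 was preincubated with compounds for 15 min at room temperature. Nitrocefin was then added from an 800 uM solution, and hydrolysis was followed at 480 nm.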
FMDV inh – antivirals against foot and mouth disease virus; Potency, µM (top dose mostly 57.9 µM), hits mostly inhibitors; AID 1159524; FMDV antiviral cell-based qHTS; 1.2% of 410,000 active; calls by dose curve; tested in HEK293T cells; further: read-out not given here; nearly all actives have a fitted effect of over 45% in size
AMA1-RON2 inh – AMA1-RON2 (P. falciparum) interaction inhibition. AID 720542. AlphaScreen AMA1-biotinylated RON2 peptide binding. Potency, µM (titrated, usually from 58.2 µM), actives largely listed as inhibitors. 0.2% of 360,000 active; further: nearly all actives have a fitted effect of over 45% in size
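AMA1 (3D7) with his tag at 25 nM final met compounds first, then biotinylated RON2 peptide at 25 nM; detection used donor plus acceptor beads, 10 µg/mL apiece, read by AlphaScreen after 30 min at room temperature.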
Sm TGR block – S. mansoni TGR enzyme inhibition; purified TGR, DTNB reduction, TNB absorbance 405 nm; Potency, µM (doses to about 114 µM), most hits filed as inhibitors; 3% of 360,000 active; AID 485364; further: nearly all actives have a fitted effect of over 60% in size
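Kinetic colorimetric format: TGR-catalysed, NADPH-driven DTNB reduction monitored via TNB absorbance. Enzyme dispensed at 20 nM; compound exposure 15 min at room temperature before reaction start.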
Numbers stand for hits; [ ] = dose if it differs, or a comment. Unless noted, the call rests on the fitted dose curve; in most records, active means well fitted curve in the direction sought with a large enough effect; inconclusive means small, poorly fitted or top-dose-only effect, or another doubt; inactive means no such curve, though single readings can be large; an effect the other way counts as inactive or inconclusive.

What do the screens show for `O=C(O)CCCN1C(=O)/C(=C\c2ccco2)SC1=S`?
AmpC inh detg: inactive; AmpC no deterg: inactive; FMDV inh: inconclusive; AMA1-RON2 inh: inactive; Sm TGR block: inconclusive

Results for CN1CCN(c2ccc(NC(=S)NC(=O)/C=C/c3ccco3)cc2)CC1 ?
AmpC inh detg: inactive; AmpC no deterg: inactive; FMDV inh: inactive; AMA1-RON2 inh: inactive; Sm TGR block: 50µM

What do the screens show for `O=C(COc1ccc([N+](=O)[O-])cc1)Nc1ccc(N2CCN(C(=O)c3ccco3)CC2)cc1`?
AmpC inh detg: inactive; AmpC no deterg: inactive; FMDV inh: inconclusive; AMA1-RON2 inh: inactive; Sm TGR block: 35µM

How did CCCCn1nnc(NC(=S)NC(=O)c2ccc(OCC)c([N+](=O)[O-])c2)n1 do in these assays?
AmpC inh detg: inactive; AmpC no deterg: inactive; FMDV inh: inactive; AMA1-RON2 inh: inactive; Sm TGR block: 40µM

How did O=C1c2ccc([N+](=O)[O-])cc2S(=O)(=O)N1Cc1ccccc1 do in these assays?
AmpC inh detg: inactive; AmpC no deterg: inactive; FMDV inh: inactive; AMA1-RON2 inh: inactive; Sm TGR block: 18µM

Results for Cc1ccc(CC(=O)Nc2c(C(=O)N3CCN(c4ccccc4)CC3)oc3ccccc23)cc1 ?
AmpC inh detg: inactive; FMDV inh: inactive; Sm TGR block: inactive

What do the screens show for `Cc1cccc(N2CCN(c3ncnc4c3cnn4-c3ccc(Cl)cc3)CC2C)c1` (centres undefined)?
AmpC inh detg: inactive; FMDV inh: 32µM; Sm TGR block: inactive

Results for CCN(CC)c1ccc(/C=C/c2cccc[n+]2C)c(OC)c1 ?
AmpC inh detg: inconclusive; AmpC no deterg: inactive; FMDV inh: inconclusive; AMA1-RON2 inh: inactive; Sm TGR block: inactive

Results for Cn1c(NCC2CCCCC2)nc2cc(-c3ccsc3)sc2c1=O ?
FMDV inh: inactive; AMA1-RON2 inh: inactive

Results for COCCn1c(=O)c(-c2ccc(F)cc2)nc2cnc(OC)nc21 ?
FMDV inh: inactive

What do the screens show for `COc1ccc(N2C(=O)NC(=O)/C(=C\c3ccccc3[N+](=O)[O-])C2=O)cc1`?
AmpC inh detg: inactive; AmpC no deterg: inactive; FMDV inh: inactive; AMA1-RON2 inh: inactive; Sm TGR block: 16µM

What do the screens show for `CCN1CCN(C(c2cccc(F)c2)c2c(O)cc(C)n(Cc3ccco3)c2=O)CC1` (centres undefined)?
AmpC inh detg: inactive; FMDV inh: inactive; Sm TGR block: 5.01µM

How did CN1C(=CC=C2C=C(I)C(=O)C(I)=C2)C(C)(C)c2ccccc21 do in these assays?
AmpC inh detg: inactive; AmpC no deterg: inactive; FMDV inh: 22µM; AMA1-RON2 inh: inactive; Sm TGR block: inactive

How did CCCCCCCCCCCCC/C=C/[C@@H](O)[C@H](CO)NC(=O)CCCCCCCCCCCCCCC do in these assays?
FMDV inh: inactive[6.7 µM]

Results for Cc1nc(-c2ccc(C)c(N3CCN(C(=O)Nc4ccccc4C(F)(F)F)CC3)c2)no1 ?
AmpC inh detg: inactive; FMDV inh: inactive; Sm TGR block: inactive

How did O=C(CSc1ccc(-c2ccccc2)nn1)NC1CCCCC1 do in these assays?
AmpC inh detg: inactive; AmpC no deterg: inactive; FMDV inh: inactive; AMA1-RON2 inh: inactive; Sm TGR block: inactive

How did COc1ccc(CN2CCN(CCc3ccccc3)C(CCO)C2)c(O)c1 (centres undefined) do in these assays?
AmpC inh detg: inactive; AmpC no deterg: inactive; FMDV inh: inactive; AMA1-RON2 inh: inactive; Sm TGR block: 45µM

What do the screens show for `CO/N=C(/COc1ccc(F)cc1)c1ccc(OC)cc1`?
AmpC inh detg: inactive; AmpC no deterg: inactive; FMDV inh: inactive; AMA1-RON2 inh: inactive; Sm TGR block: 25µM

Results for O=c1c2ccccc2nc(/C=C/c2cc(Br)ccc2O)n1CCCO ?
AmpC inh detg: inactive; AmpC no deterg: inactive; FMDV inh: 25µM; AMA1-RON2 inh: inactive; Sm TGR block: inactive

What do the screens show for `COc1ccc(F)c(CN2CCC3(CCC(CNC(=O)c4cc(C)nn4C)O3)CC2)c1` (centres undefined)?
FMDV inh: inactive

What do the screens show for `CN(C)c1ccc(C=c2c3ccccc3n3c2cc(-c2ccc(Cl)cc2)[n+]3C)cc1`?
FMDV inh: inconclusive; AMA1-RON2 inh: 18µM

How did CCOc1ccc(C(C)=O)cc1COc1cccnc1[N+](=O)[O-] do in these assays?
AmpC inh detg: inactive; AmpC no deterg: inactive; FMDV inh: inactive; AMA1-RON2 inh: inactive; Sm TGR block: 35µM

How did O=C1NC(=S)N/C1=C/c1cccc([N+](=O)[O-])c1 do in these assays?
AmpC inh detg: inactive; AmpC no deterg: inactive; FMDV inh: inactive; AMA1-RON2 inh: inactive; Sm TGR block: inactive

What do the screens show for `O=C(CSc1nc2ccccc2[nH]1)Nc1nc(-c2ccc(Br)cc2)cs1`?
AmpC inh detg: inconclusive; AmpC no deterg: inactive; FMDV inh: 22µM; AMA1-RON2 inh: inactive[11.6 µM]; Sm TGR block: inactive

What do the screens show for `COCC(=O)N(CCc1ccccc1)Cc1cc2cc(C)ccc2nc1Cl`?
AmpC inh detg: inconclusive; AmpC no deterg: inactive; FMDV inh: inactive; AMA1-RON2 inh: inactive; Sm TGR block: 39.8µM

What do the screens show for `COc1ccc(-n2nc3c(c2NC(=O)CBr)CSC3)cc1`?
AmpC inh detg: inactive; AmpC no deterg: inactive; FMDV inh: inactive; AMA1-RON2 inh: inactive; Sm TGR block: 40µM

What do the screens show for `Cc1ccc(S(=O)(=O)NC(CC(=O)NC2CCCC2)c2ccco2)cc1` (centres undefined)?
AmpC inh detg: inactive; AmpC no deterg: 0.4µM; FMDV inh: inactive; AMA1-RON2 inh: inactive; Sm TGR block: inactive

What do the screens show for `O=C(O)c1cc(N/N=C/C(Cl)=C/c2ccccc2)ccc1Cl`?
AmpC inh detg: inactive; AmpC no deterg: inactive; FMDV inh: inactive; AMA1-RON2 inh: inactive; Sm TGR block: 35.5µM

How did COc1ccccc1CNC(=O)CCc1c(C)c2cc3c(C)c(C)oc3cc2oc1=O do in these assays?
AmpC inh detg: inactive; FMDV inh: inactive; Sm TGR block: inactive

Results for CCc1ccccc1NC(=O)CSc1nc2ccccc2nc1Cc1cccc(OC)c1 ?
AmpC inh detg: inactive; FMDV inh: inactive; Sm TGR block: inactive

Results for Cc1cc(C)c2[nH]c(=O)c(CN(CC3CCCO3)C(=S)NCc3ccco3)cc2c1 (centres undefined) ?
AmpC inh detg: inactive; AmpC no deterg: inactive; FMDV inh: inactive; AMA1-RON2 inh: inactive; Sm TGR block: inactive

How did CC(C)=C1C2CCC1C1C(=O)N(c3ccc4c(c3)OCO4)C(=O)C21 (centres undefined) do in these assays?
AmpC inh detg: inactive; AmpC no deterg: inactive; FMDV inh: inactive; AMA1-RON2 inh: inactive; Sm TGR block: inactive

Results for CCCC1Nc2ccc(C(=O)O)cc2C2C=CCC12 (centres undefined) ?
AmpC inh detg: inactive; AmpC no deterg: inactive; FMDV inh: inactive; AMA1-RON2 inh: inactive; Sm TGR block: 40µM

What do the screens show for `O=C1/C(=C/c2ccncc2)SC(=S)N1Nc1ccccc1`?
AmpC inh detg: inactive; AmpC no deterg: inactive; FMDV inh: 20µM; AMA1-RON2 inh: inactive; Sm TGR block: 3.2µM

Results for Cc1ccc(N2CSC3=C(C#N)C(c4cccs4)CC(=O)N3C2)cc1 (centres undefined) ?
AmpC inh detg: inconclusive; AmpC no deterg: inactive; FMDV inh: inactive; AMA1-RON2 inh: inactive; Sm TGR block: inactive
